TDP1 cell noCPT – qHTS for Inhibitors of human tyrosyl-DNA phosphodiesterase 1 (TDP1): qHTS in cells in absence of CPT | DT40 Tdp1-/- hTDP1 cells, no CPT, ATP luminescence, 48 h | Potency, µM (series often up to 46.2 µM), for the others: top-dose activity change, negative = growth inhibition, most hits filed as inhibitors | actives 15% (n = 420,000) | AID 686978, 2013; note: potency is the fitted concentration of half-maximal effect; nearly all actives have a fitted effect of over 55% in size
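Compound effects on proliferation are scored in DT40 Tdp1-/-;hTDP1 cells in the absence of CPT. ATP levels (CellTiter-Glo luminescence) are recorded after a ≥48 hr, 37 °C incubation.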
TDP1 cell CPT – growth inhibition of DT40 Tdp1-/-;hTDP1 cells with camptothecin (screen for TDP1 inhibitors); chicken DT40 Tdp1-/-;hTDP1 cells + 20 nM CPT, ATP luminescence, 48 h; Potency, µM (top dose mostly 46.2 µM), for inactives: at the top dose activity change, negative = growth inhibition, most hits filed as inhibitors; actives 12% (n = 420,000); note: potency is the fitted concentration of half-maximal effect; nearly all actives have a fitted effect of over 55% in size
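Chicken DT40 Tdp1-/- cells stably complemented with human TDP1 were seeded at 400 cells/well in medium containing 20 nM camptothecin, exposed to pin-transferred compounds, and grown at 37 °C for at least 48 hr. Viability was read as ATP luminescence.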
IL1B secr inh – inhibitors of inflammasome signaling (IL-1 beta secretion); THP-1 LPS/ATP IL-1B secretion, AlphaLISA, 16 h; stronger effect = lower value; activity change, % at 57.5 µM; actives 4.7% (n = 360,000); AID 743279; in the data active = activity change below about -50%; inconclusive = mostly about -30% to -49%
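Secreted IL-1B measured by AlphaLISA bead assay after 16 h compound exposure of THP-1 cells; compounds (final up to 57.5 uM) added 1 h before LPS (250 ng/mL) and ATP (1.25 mM) stimulation; lower signal means less secretion.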
CtBP-E1A blk – CtBP/E1A binding inhibition; AlphaScreen GST-E1A/His-CtBP binding, 1536-well; stronger effect = lower value; activity change, % (no concentration beside the values); actives 0.49% (n = 340,000); in the data active = activity change below about -65%; inconclusive = mostly about -30% to -63%
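Steps: dispense buffer (Tris pH 8.0, NaCl 300 mM, TCEP 1 mM, BSA, Tween 20); add 5X protein mix (GST-E1A, His-CtBP, 125 nM each); pin 23 nL compound; 2 h at 37 °C, dark; add 5X beads (50 ug/mL); 1 h; read.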
TDP1 inh – TDP1 (human) enzyme inhibition. recombinant TDP1, AlphaScreen DNA substrate cleavage. Potency, µM (titrated, usually from 130 µM), for the others: at the highest dose activity change, negative = inhibition, hits mostly inhibitors. AID 485290. actives 0.28% (n = 350,000); note: potency is the fitted concentration of half-maximal effect; nearly all actives have a fitted effect of over 40% in size
Target sequence (Q9NUW8 whole entry, looked up): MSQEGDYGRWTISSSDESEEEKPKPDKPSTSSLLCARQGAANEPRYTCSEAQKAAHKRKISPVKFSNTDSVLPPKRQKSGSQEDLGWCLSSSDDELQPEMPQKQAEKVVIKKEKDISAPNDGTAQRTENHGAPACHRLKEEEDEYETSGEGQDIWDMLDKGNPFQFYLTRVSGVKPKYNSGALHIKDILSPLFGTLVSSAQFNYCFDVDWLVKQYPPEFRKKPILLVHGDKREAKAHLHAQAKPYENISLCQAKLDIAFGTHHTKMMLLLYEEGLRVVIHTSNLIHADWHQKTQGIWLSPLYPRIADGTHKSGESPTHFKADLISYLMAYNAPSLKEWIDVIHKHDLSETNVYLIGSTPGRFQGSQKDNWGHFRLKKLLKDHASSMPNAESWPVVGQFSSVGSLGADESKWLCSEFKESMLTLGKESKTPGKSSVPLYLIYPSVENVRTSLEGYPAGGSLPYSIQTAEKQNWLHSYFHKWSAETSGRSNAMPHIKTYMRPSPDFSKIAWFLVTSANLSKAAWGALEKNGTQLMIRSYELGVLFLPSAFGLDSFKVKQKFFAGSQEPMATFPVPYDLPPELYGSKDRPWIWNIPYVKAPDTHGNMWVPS
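Signal: AlphaScreen proximity between streptavidin donor and anti-FITC acceptor beads on intact substrate. Reaction: Tdp1 1 nM, substrate 15 nM final, 5 min RT after 15 min compound preincubation.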
Six1-Eya2 blk – blocks human Six1 binding to Eya2; Q15475+O00167; AlphaScreen GST-Six1/His-Eya2 binding, biochemical; stronger effect = lower value; activity change, % (concentration not given with the values); actives 0.56% (n = 360,000); AID 651725; in the data active = activity change below about -65%; inconclusive = mostly about -30% to -63%
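Six1/Eya2 binding was read as AlphaScreen signal after compounds were pinned into GST-Six1 plus His-tagged Eya2 (5X stock 250/500 nM) in pH 8.0 Tris/NaCl/TCEP buffer, beads added, then incubated 1 h, 37 C, dark.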
Numbers without * were called inactive; ? = inconclusive; / = no result given; [ ] = another dose, or the depositor's remark. Shown are actives, neighbours in structure and some others; about 18% of the full set was active somewhere. Unless noted, calls come from the whole dose curve; as a rule, active = well fitted curve in the direction sought with a large enough effect; inconclusive = small, poorly fitted or top-dose-only effect, or another doubt; inactive = no such curve, though single readings can be large; an effect the other way counts as inactive or inconclusive. % is set by controls: 0 for no effect and ±100 for the full control effect.

SMILES	TDP1 cell noCPT	TDP1 cell CPT	IL1B secr inh	CtBP-E1A blk	TDP1 inh	Six1-Eya2 blk
CC(C)N1CCC1(C)C(=O)Nc1nccc2cccnc12 (configuration not stated)	5.2µM*	4.1µM*	0	-11	/	-8
CCOC(=O)Cn1c(=O)c2c(nc(N3CCOCC3)n2Cc2ccccc2)n(C)c1=O	16µM*	?	/	/	-2%	/
Cc1cnn(CCC(=O)NNC(=S)NCC(C)C)c1	26µM*	?	-8	-21	-1%	-4
CCOc1ccc(C(=O)C2CCN(CC(=O)Nc3ccccc3N3CCOCC3)CC2)cc1	18µM*	16µM*	-25	-5	7%	-13
CC(=NCCCn1ccnc1)c1c(-c2ccccc2)[nH]n(-c2nc3ccccc3s2)c1=O	?	?	-2	-16	10%	-7
CC(NC(=O)/C(C#N)=C/c1ccc([N+](=O)[O-])o1)c1ccccc1 (configuration not stated)	0.73µM*	0.65µM*	-105*	-20	8%	-26
Cc1ccc(-n2ncc3c(NCc4cccnc4)ncnc32)c(C)c1	5.2µM*	16µM*	-13	-2	-3%	5
O=c1[nH]c2ccccc2nc1/C=C/c1ccccc1	-26%	?	32	-15	/	5
CCN(Cc1ccccc1)C(=O)CCc1nc(-c2ccc(C)cc2)no1	23µM*	29µM*	0	15	-6%	14
O=C1c2ccccc2C(=O)N1OCCCN1C(=O)c2ccccc2S1(=O)=O	-10%	-1%	15	7	/	2
NC(=O)c1ccc(NC(=O)C2CC2)cc1	19%	12%	-13	-20	5%	13
COc1ccc(-n2nnnc2C2CCN(S(=O)(=O)c3ccc(F)cc3Cl)CC2)cc1	16µM*	?	/	/	2%	/
O=C(N/N=C/c1cc(Br)ccc1O)c1ccncc1	1.6µM*	4.6µM*	162	-94*	10%	-93*
Cn1cc(S(=O)(=O)Nc2ccc(Oc3ccccc3)cc2)c(=O)n(C)c1=O	-6%	6%	-6	-5	3%	-9
Cn1c(=O)c2c(nc(NCCCN3CCOCC3)n2Cc2ccc(Cl)cc2Cl)n(C)c1=O	/	/	/	/	8%	/
CCOC(=O)c1ccc(NC(=O)c2oc3ccc4c(c3c2C)C(=O)CC(C)(CC)O4)cc1 (configuration not stated)	21µM*	?	/	/	-5%	/
Cc1ccc(S(=O)(=O)Nc2nc(C)c(C(=O)N/N=C/c3ccccc3)s2)cc1	-13%	3%	-2	-17	4%	-29
NC(=S)N/N=C/c1ccc(-c2ccc(Cl)c(Cl)c2)o1	13µM*	23µM*	21	-2	3%	0
Cc1ccccc1NC(=S)N(Cc1cccs1)C1CCCCC1	9.2µM*	-29%	-3	-10	0%	-8
COc1cc(CN2CCCC(N3CCN(c4ccc(F)cc4)CC3)C2)ccc1F (configuration not stated)	?	21µM*	-21	/	5%	-4
CCc1c(C)nc(Nc2nc(C)c3cc(OC)ccc3n2)[nH]c1=O	21µM*	?	?	-27	1%	?
COc1ccc(S(=O)(=O)CCC(=O)N2CCN(c3ccc([N+](=O)[O-])cc3)CC2)cc1	3.7µM*	10µM*	?	-3	4%	-2
Cn1cc(/C=C(\C#N)C(=O)Nc2cccc([N+](=O)[O-])c2)c2ccccc21	8.2µM*	13µM*	-26	-2	4%	9
COC(=O)c1ccc(Cl)c(NC(=O)CN(c2ccccc2)S(=O)(=O)c2ccc(OC)cc2)c1	16µM*	?	12	-9	5%	4
COc1ccccc1CNc1ccc(-c2nc(-c3ccccn3)no2)cc1[N+](=O)[O-]	?	-18%	/	/	9%	/
SMILES	TDP1 cell noCPT	TDP1 cell CPT	IL1B secr inh	CtBP-E1A blk	TDP1 inh	Six1-Eya2 blk
Cc1noc(C)c1CCC(=O)Nc1cc(Cl)ccc1C(=O)O	-13%	-9%	9	-5	/	-9
CCN1CCN(CCNC(=O)c2cn(Cc3ccccc3F)nn2)CC1	-6%	-11%	0	-1	-9%[56.1 µM]	1
COc1ccc(Nc2nc(Cl)nc(Nc3ccc(OC)cc3)n2)cc1	?	-6%	-24	-1	1%	8
O=C(Cn1c(=O)n(Cc2ccco2)c(=O)c2cccnc21)Nc1ccccc1F	?	-28%	/	/	-3%	/
Cc1cc(S(=O)(=O)Nc2cc3c(cc2N2CCOCC2)n(C)c(=O)n3C)ccc1F	9.2µM*	23µM*	/	/	-2%	/
COC(=O)CCS(=O)(=O)c1nc(-c2ccccc2)cc(C(F)(F)F)n1	2.3µM*	3.3µM*	-105*	4	2%	0
COc1cccc([C@@H]2Oc3ccc(OC)cc3C(=O)[C@H]2OC(=O)NS(=O)(=O)c2ccc(F)cc2)c1	/	/	/	/	3%	/
Cc1cccc(N2CCN(C(=O)C3CCN(S(=O)(=O)c4cccc5cccnc45)CC3)CC2C)c1 (configuration not stated)	18µM*	13µM*	-2	-15	5%	-6
CCOC(=O)c1ccc(NC2=CC(c3ccc(O)c(OCC)c3)N(c3ccc(C(=O)OCC)cc3)C2=O)cc1 (configuration not stated)	13µM*	13µM*	/	/	5%	/
CSc1nc2ccc(Nc3nc(N4CCOCC4)nc(N4CCOCC4)n3)cc2s1	16µM*	23µM*	/	-7	3%	-2
CC(C)Sc1nc(NCc2ccco2)c2c3c(sc2n1)COC(C)(C)C3	15µM*	26µM*	-17	-4	2%	-4
CCc1ccc(NC(=O)C2=C(C)C(=O)OC23CCCCC3)cc1	16µM*	16µM*	/	/	3%	/
Cc1sc2ncn(CC(=O)N3CCN(c4ccc(F)cc4)CC3)c(=O)c2c1S(=O)(=O)N1CCCCC1	16µM*	16µM*	/	/	0%	/
CSc1ncc(CN2CCc3c([nH]c4ccccc34)C2c2cccc(O)c2)cn1 (configuration not stated)	26µM*	?	7	1	7%	-12
CCn1cc2nc(SCC(=O)Nc3ccc(OC)cc3OC)n(Cc3ccc(Cl)cc3)c(=O)c2n1	18µM*	21µM*	/	/	7%	/
Cc1cc(C)c(S(C)(=O)=O)c(N(C)NC(=O)c2c(F)cccc2F)n1	-7%	-10%	39	5	0%	-12
CCOc1ccc(OCC)c(NC(=O)CN(C)S(=O)(=O)c2ccc3c(c2)CCCC(=O)N3)c1	/	/	/	/	4%	/
Cn1cc(C(=O)c2ccc(Cl)cc2Cl)cc1C(=O)N/N=C(\N)COc1ccc(F)cc1	16µM*	?	-1	-7	11%	-7
